# Test results from ChEMBL document CHEMBL4513216, “Probing the Open Global Health Chemical Diversity Library for Multistage-Active Starting Points for Next-Generation Antimalarials” (ACS Infect Dis, 2020).
# Out of some 69,000 compounds screened, about 8,600 (12%) showed an effect of 50% or more. Shown is part of a subset that was picked to be rich in strong results.
# Test system: Plasmodium berghei
# Experiment: Screen against P. berghei liver stage (PbLuc), transformed with Luciferase, at 10uM
# Assay type: functional, HepG2
# Conditions: tested at 10 uM
row,SMILES,INHIBITION [%]
1,CC(C)(C)c1nc(CC(=O)N2CCCC(n3cncn3)C2)cs1 (stereo unspecified),47.65
2,Cc1noc(C)c1CN1CCn2cc(CN3CCCCC3)nc2C1,-33.1
3,CN(C)c1ccc(C(=O)NCc2ccc(N3CCOCC3)cc2)cn1,12
4,Cc1cc(C)nc(NC2CC(=O)N(C(C)(C)C)C2)n1 (stereo unspecified),31.2
5,CC(C)n1cc(S(=O)(=O)N2CCCC(N3CCCCC3)C2)cn1 (stereo unspecified),2.4
6,O=C(c1cscn1)N1CCC2(COc3ncccc3S(=O)(=O)N2)C1 (stereo unspecified),48.2
7,Cc1ccc(C(=O)N2C[C@H]3CCC[C@@]3(COc3ccccn3)C2)nc1,-10.2
8,CC(NC1CCN(CCc2ccncc2)CC1)c1cnn(C(C)C)c1 (stereo unspecified),37.9
9,Cn1ccnc1CC1CCCN(Cc2noc(C3CC3)n2)C1 (stereo unspecified),9.14
10,COc1ccc2[nH]cc(C(=O)CNc3nc(C)cs3)c2c1,-29.5
11,COc1ccc(NC(=O)c2nc3ccccc3n(C)c2=O)c(OC)c1,3.19
12,CC(C#N)CSc1ccccc1NCC(=O)NCc1cccs1 (stereo unspecified),58.3
13,CSc1nc2ccsc2c(=O)n1CC(=O)NC1CCCC1,-58.7
14,CNC(=O)c1cn[nH]c1C1CCCN1c1nc(C)cc(C)n1 (stereo unspecified),34.1
15,OCCNc1nccc(-c2c[nH]nc2-c2ccncc2)n1,41.2
16,Clc1ccc(C2(CNC3=NCCN3)CCCCC2)cc1,74
17,CNc1nc(C(=O)NCC2CCOc3ccccc3C2)cs1 (stereo unspecified),53.3
18,O=C(CCc1ccc(Br)cc1)NCCc1nnc[nH]1,-7.12
19,COc1ccc(C(C)NC(=O)c2nn(C)c(C)c2Br)cc1 (stereo unspecified),30.2
20,CCC(CO)N(Cc1ccsc1)Cc1ccccc1C(=O)O (stereo unspecified),-69.3
21,Cc1[nH]ncc1C(C)NCc1cccnc1 (stereo unspecified),14.3
22,CN(C)C(=O)N1CC[C@H]2[C@H]1CCN2c1nncs1,2.4

row,SMILES,INHIBITION [%]
1,Cc1nnc(C(C)NCC2(c3ccc(Cl)cc3)CCCC2)o1 (stereo unspecified),18.2
2,O[C@H]1CCCC[C@@H]1N1CCN(CCCc2ccc3c(c2)OCO3)CC1,53.8
3,C1CC(c2noc(C3CC3)n2)N(Cc2nnc(C3CC3)o2)C1 (stereo unspecified),15.75
4,Clc1cccc(-n2cnnn2)c1N1CCCCC1,67.3
5,CN1C(=O)[C@@H]2CC[C@H]1CN(C(=O)Nc1ccccc1C(F)(F)F)C2,-53.7
6,O=C(c1ccoc1)N1CCC2(CC1)COC(COc1ccccn1)C2 (stereo unspecified),73.6
7,CC(C)(C)CN1CCCC(c2nccnc2Nc2cnccn2)C1 (stereo unspecified),51.7
8,COCCNC(=O)[C@H]1C[C@@H]2CCN(c3ncccn3)C[C@@H]2O1,25.3
9,CN(CC1Cc2ccccc2CN1C)c1nc(N)nc2c1CCNCC2 (stereo unspecified),30.8
10,Cc1cc2c(=O)n3c(nc2s1)CCN(Cc1cnc(C(C)C)nc1)CC3,43.7
11,N#Cc1cccnc1N1CCN(S(=O)(=O)NCc2ccccc2)CC1,11.5
12,Cn1cc(Nc2cccc(C(=O)N(CC(N)=O)C3CCCC3)c2)cn1,82.2
13,CC(C)C(=O)N1CC2(CCN(CC(C)(C)C)CC2)C1,1.34
14,CCCn1cc2c(C(F)F)cc(SCC(=O)O)nc2n1,32.3
15,c1ccc2nc(N3CCCC3c3nnc4n3CCCCC4)cnc2c1 (stereo unspecified),42.8
16,O=C(NC[C@H]1OC[C@@H]2CN(Cc3ccco3)CC[C@@H]21)c1cccnc1,8.03
17,N#Cc1c(CN2CCCCC2Cn2cncn2)cn2ccccc12 (stereo unspecified),19.3
18,Cc1ccc(C(=O)N2CCc3nc4c(C)csc4c(=O)n3CC2)cn1,57.5
19,CC(C)CC(=O)N(C)CC(=O)Nc1ccc(Br)cn1,29.7
20,Cc1cc(CN2CCN(c3ccc4nncn4n3)CC2)no1,26.5
21,c1cncc(COCC2CC[C@H]3[C@H](CCN3CC3CCOCC3)O2)c1 (stereo partly specified),78.8
22,CCC(=O)N1CCC(c2nc(C)ncc2-c2ccncc2)CC1,19.2

row,SMILES,INHIBITION [%]
1,Cc1ccc(NC2CCN(C(=O)c3cccc4cccnc34)CC2)nn1,11.9
2,Cc1nc(C2CCCN2C(=O)CN(C)Cc2ccccc2)no1 (stereo unspecified),34
3,O=C(Nc1nccs1)C1CCN(Cc2cccc3c2OCCO3)CC1,37.6
4,CN(C(=O)Cc1ccc(NC(=O)NC2CC2)cc1)c1ccccc1,8.845
5,CN(Cc1ccc2c(c1)OCCO2)Cc1nnnn1-c1ccccc1,51.2
6,O=C1CN(c2ccc(CNC(=O)NCCO)cc2)CCN1,52.5
7,CCC(C)NC(=O)c1snnc1-c1ccc(OC)cc1 (stereo unspecified),74
8,Cc1nc(CN2CCC(N(C)Cc3nnc(C4CC4)n3C)C2)cs1 (stereo unspecified),7.12
9,c1ccc(-c2nnc(CNC3CCCN(c4cccnn4)C3)o2)cc1 (stereo unspecified),-43.25
10,CCN(CC)C(=O)CN1CCCC(c2nc(C)c3c(n2)N(C)CCC3)C1 (stereo unspecified),36
11,Cc1ccnc(C2CCN(C(=O)CCn3ncc4ccccc43)C2)n1 (stereo unspecified),5.11
12,O=C(O)c1cncc(Cc2cccc(F)c2)c1,-19.7
13,Fc1cnc(N2CCn3c(CN4CCCC4)nnc3C2)nc1,57.9
14,Cc1ccc(-c2noc(C(C)(C)NS(C)(=O)=O)n2)cc1F,15.4
15,COCCn1nc(C(=O)N(C)Cc2cnn(C)c2)ccc1=O,36.3
16,CC(C)(C)c1cnc(CN2CCC(CN3CCOCC3)CC2)o1,66.3
17,CN(C)C1CCN(C(=O)c2ccnn2-c2ccc3ccccn23)CC1,4.98
18,O=C(NC(CC(F)(F)F)c1ccc(Cl)cc1)c1nc(=O)[nH][nH]1 (stereo unspecified),-7.17
19,O=S(=O)(CCc1ccccc1Cl)CC(O)CO (stereo unspecified),35.7
20,c1csc(CN2CCC3(CCCN(c4nncs4)C3)C2)n1 (stereo unspecified),-79.8
21,Cc1cc(CC(C)NC(=O)COc2ccc(F)cc2F)[nH]n1 (stereo unspecified),40.6
22,Cc1ccnn1CCC(=O)N1CCOC(CCc2ccccc2)C1 (stereo unspecified),44.3

row,SMILES,INHIBITION [%]
1,CC(CNC(=O)c1ccn(-c2ccc(F)cc2)n1)Cn1cccn1 (stereo unspecified),39.6
2,Cc1nc(NC(=O)CCN2C(=O)c3ccccc3NC2C(C)C)sc1C (stereo unspecified),28.7
3,CNC(=O)C(C)CN(C)C(=O)Nc1cc(F)cc(Br)c1 (stereo unspecified),83.3
4,CCOC(=O)[C@]12CCCN(Cc3nccs3)C[C@H]1CN(CC(C)C)C2,-13
5,COCC1CC2(CCN(Cc3nccs3)CC2)CN1Cc1ccccn1 (stereo unspecified),71.1
6,CCC(C)C(=O)NCc1cccc(N2CCCCC2=O)c1 (stereo unspecified),11.6
7,O=C(Cn1cccn1)NCC1CCCN(Cc2ccccc2)C1 (stereo unspecified),13.7
8,COCCNC(=O)Cn1nc(C(C)C)c2cnn(C(C)(C)C)c2c1=O,-7.35
9,CCCS(=O)(=O)CCN1CCN(C(C#N)c2ccccc2)CC1 (stereo unspecified),-4.93
10,CCn1ccnc1CN1CCCN(C(=O)c2cc[nH]n2)CC1,-18.45
11,CN1CCOC(CNC(=O)Cc2coc(-c3ccccc3)n2)C1 (stereo unspecified),-33.9
12,CN1C(=O)C2(CCN(CC3CCC3)C2)c2ccccc21 (stereo unspecified),88.2
13,Cc1ccc(C)c(OCCC(=O)N2CCCN(CC(N)=O)CC2)c1,-79.3
14,COC1COC2(CCN(C(=O)c3cnc(C)cn3)CC2)C1 (stereo unspecified),-21.7
15,Cc1ccc2c(n1)N(CC1CC1)CCN(C(=O)c1ccncc1F)C2,-37.4
16,OC1(CN2CCCCC2)CCN(c2cccc(C(F)(F)F)n2)C1 (stereo unspecified),46.7
17,Cc1nc(C)n(CC2CCCN(Cc3cn4c(C)cccc4n3)C2)n1 (stereo unspecified),5.03
18,Cc1nc(C2CCCN2C(=O)Cc2ccc(F)cc2)nc(O)c1C (stereo unspecified),-10.5
19,COCc1ccccc1NC(=O)CCNC(=O)c1ccoc1,-77.9
20,COc1c(C(=O)NCC(C)Sc2ccccc2)c(C)nn1C (stereo unspecified),29.1
21,COc1cc(CN2CC[C@@]3(CCCO3)[C@@H](O)C2)ccc1F,44.9
22,CCCn1cc(Cl)c(C(=O)N2C[C@@H](O)[C@H](NC(C)=O)C2)n1,0.65

row,SMILES,INHIBITION [%]
1,O=C(NCC1CC1)C1CN(C(=O)Nc2ccccc2)CC12CCOCC2 (stereo unspecified),19.4
2,CCc1cnc(CN(C)C2CCN(CC3CCOCC3)C2)o1 (stereo unspecified),5.85
3,NC(=O)C1CCN(C(=O)c2ccc(OCc3cscn3)cc2)CC1,56.85
4,NCc1cnn(-c2ccccc2C(=O)NCc2ccncc2)c1,17.1
5,CCOc1ccc(CNC(=O)N(C)CC(C)(C)O)cc1C,62.8
6,O=C(c1ccoc1)N1CCC2(C1)CN(c1ncc(F)cn1)C2,-0.813
7,CS(=O)(=O)N1CCCn2nc(CNc3ncccn3)cc2C1,34.9
8,CN(C)Cc1cc(C2CCCCN2S(=O)(=O)Cc2ccccc2)nn1C (stereo unspecified),8.12
9,O=C(c1cccs1)N1CCOCC2(C1)CN(c1ccccc1)C(=O)CO2 (stereo unspecified),-8.28
10,COc1ccccc1-n1c(C)cc(CNC(=O)NC(C)C)c1C,25.1
11,Cc1ccc(CCNC(=O)NCCCC(N)=O)c(C)c1,-18.6
12,CN1CCC(c2nnc3n2CCN(S(=O)(=O)c2ccccc2)C3)CC1,40.45
13,COc1nc2c(cc1C(=O)NCc1noc(-c3ccco3)n1)CCC2,55
14,CCc1nc(N2CCCC(CO)(CCOC)C2)ncc1C (stereo unspecified),-1.83
15,COCCN(C)C(=O)c1cc2c(s1)CCN2C(=O)C1CC1,37.5
16,Cc1noc(CNc2ccc(CC(=O)N3CCSCC3)cc2)n1,32.5
17,COc1cc(N2CCCC(c3nccn3Cc3cccnc3)C2)ncn1 (stereo unspecified),2.69
18,O=C(c1ccccc1)N1CC2(CCNC2)OCc2ccccc21 (stereo unspecified),-0.621
